Experimental data taken from the supplement of paper PMC13392028.
The full ranking holds about 4,100 sequences; the median of “RBNS R-value (6-mer enrichment in protein-bound RNA vs input library)” is about 0.99, and the highest 2% start at about 1.4. This is one part of a sample in which the highest values are shown more often than they occur.

Tested on: PfIESI-1 RRM domain (Plasmodium falciparum ortholog aa 875-1232, GST fusion)
Assay: RBNS R-value (6-mer enrichment in protein-bound RNA vs input library) (ratio); higher = stronger binding preference; the methods of the paper give 50 / 100 / 500 nM protein instead
Method: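 RNA Bind-n-Seq: recombinant GST-tagged IESI-1 RRM domain was incubated at room temperature with a random 40-nt in vitro transcribed RNA library at 250, 500 or 1000 nM protein. Bound RNA was pulled down on glutathione beads and sequenced. R-value is the enrichment of each 6-mer in the bound RNA relative to the input library. Each 6-mer sits inside the random 40-mer context, not as an isolated oligo. Values are replicate 1 only.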

Sequence	RBNS R-value (protein concentration: 250 nM)	RBNS R-value (protein concentration: 500 nM)	RBNS R-value (protein concentration: 1000 nM)
AAAUGC	0.994	1.07	1.05
GUGAAG	0.986	0.998	1.03
GAUUGA	1.61	1.69	1.43
CAUUUU	0.932	0.925	0.962
AGAUUC	1.19	1.22	1.17
GCGAUU	1.23	1.24	1.15
UGACAU	1.14	1.14	1.12
GCCUGA	1.45	1.4	1.32
AGAUGC	1.18	1.17	1.14
CGCCCG	1.43	1.22	1.33
UGGACA	0.973	0.993	0.99
GCCUGG	1.12	1.05	1.15
UAUGAA	0.854	0.932	0.895
AUUGAC	1.12	1.14	1.08
GAUGUG	1.53	1.65	1.36
GCGAUC	0.968	0.948	1.02
GACCCA	1.15	1.12	1.14
UCAUAC	0.811	0.758	0.768
AGAGAA	1.34	1.48	1.37
GGCCCG	1.26	1.11	1.23

Sequence	RBNS R-value (protein concentration: 250 nM)	RBNS R-value (protein concentration: 500 nM)	RBNS R-value (protein concentration: 1000 nM)
GCAGGU	1.01	0.998	1.07
GAUACG	1.1	1.13	1.09
CCCGCU	1.09	0.999	1.04
AAUGCU	0.913	0.938	0.914
CGAGAC	1.23	1.2	1.18
AGGUAA	0.909	0.998	0.997
CUUUGG	0.959	0.914	0.962
ACUGAU	1.89	2.06	1.65
GCCCGA	1.52	1.34	1.36
CCCAGU	1.09	1.03	1.06
UAUGCA	0.846	0.862	0.85
UAUGUC	0.791	0.772	0.81
AGGACA	1	1.03	1.04
UGUGAG	0.948	1	1.06
CAUCUC	0.925	0.891	0.96
AGAUUA	0.942	1.04	0.964
GGCUAG	1.05	1.01	1.03
AAUUAG	0.847	0.908	0.88
GAUUAC	1.36	1.48	1.29
UAUUAC	0.773	0.754	0.724

Sequence	RBNS R-value (protein concentration: 250 nM)	RBNS R-value (protein concentration: 500 nM)	RBNS R-value (protein concentration: 1000 nM)
GAAGAC	1.14	1.17	1.15
AGAUAU	0.955	1.04	0.969
UGAUUG	2.38	2.42	1.85
AGCUGU	0.94	0.939	0.951
GAGUGC	1.09	1.01	1.04
GGAUAC	1.01	0.991	0.995
GAGGCC	1.15	1.07	1.13
ACCCGU	1.24	1.12	1.19
UAGAAU	1.06	1.14	1.06
UUUAAG	0.833	0.879	0.837
UUUUGA	1.53	1.59	1.37
CGAUUG	1.28	1.27	1.2
CCUCCG	1.07	1.01	1.07
GAUUUA	1.33	1.46	1.22
AUGAUG	3.17	3.42	2.39
UCUCGA	1.01	1	1.04
CGAUGG	1.24	1.23	1.17
GAUGAA	1.88	2	1.59
GACGAG	1.12	1.13	1.11
